Bioassay records (PubChem)
ELG1 genotoxic: genotoxicity induction in ELG1-luciferase HEK293T cells | Potency, µM (titrated, usually from 46 µM), hits mostly activators | hit rate 1.3% among 330,000 | HEK293T ELG1-luciferase reporter, luminescence, 16 h; further: nearly all actives have a fitted effect of over 60% in size
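Reporter readout depends on ELG1 protein level, which increases with genetic stress. After 16 hr compound exposure at 37 °C, luciferase activity was quantified using ONE-Glo.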
FLuc modulator: counter-screen for miR-21 project: firefly luciferase inhibitors or activators | purified FLuc, Km substrates, luminescence inhibition | Potency, µM (titrated, usually from 57.5 µM), hits mostly inhibitors | hit rate 6.9% among 360,000; further: nearly all actives have a fitted effect of over 55% in size
Target sequence (P08659 whole entry, looked up): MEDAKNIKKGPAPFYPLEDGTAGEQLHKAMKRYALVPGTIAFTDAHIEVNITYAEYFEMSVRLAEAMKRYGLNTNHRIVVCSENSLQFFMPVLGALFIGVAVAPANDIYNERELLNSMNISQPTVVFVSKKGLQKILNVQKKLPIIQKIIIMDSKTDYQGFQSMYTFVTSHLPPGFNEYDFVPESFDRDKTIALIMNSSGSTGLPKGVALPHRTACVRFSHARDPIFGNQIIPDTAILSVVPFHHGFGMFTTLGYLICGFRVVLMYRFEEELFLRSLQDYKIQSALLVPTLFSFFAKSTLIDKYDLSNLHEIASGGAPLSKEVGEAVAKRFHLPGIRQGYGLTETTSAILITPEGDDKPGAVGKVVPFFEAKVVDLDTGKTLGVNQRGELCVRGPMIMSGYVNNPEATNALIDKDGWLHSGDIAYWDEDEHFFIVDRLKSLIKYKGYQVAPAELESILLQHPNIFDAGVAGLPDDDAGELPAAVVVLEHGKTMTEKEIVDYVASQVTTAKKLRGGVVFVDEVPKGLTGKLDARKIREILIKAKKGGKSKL
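Purified P. pyralis luciferase (10nM final) with 10uM D-luciferin and 10uM ATP (Km levels) in 50mM Tris acetate pH 7.5, 10mM Mg acetate, 0.01% Tween-20, 0.05% BSA; qHTS 6-point titration, ~60 µM downward; luminescence read.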
KinaseGlo FLuc: counter-screen: inhibitors of Kinase-Glo firefly luciferase; AID 1379; hit rate 0.28% among 200,000; Potency, µM (top dose mostly 38.3 µM), most hits filed as inhibitors; Kinase-Glo luciferase, ATP luminescence, 8 min; Q27757; further: nearly all actives have a fitted effect of over 60% in size
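Kinase-Glo luciferase light output from ATP and luciferin was measured with 10 uM ATP, within the enzyme's linear range. Buffer: 50 mM imidazole pH 7.2, 50 mM KCl, 7 mM MgCl2, 0.01% Tween 20, 0.05% BSA; luminescence read after 8 min at ambient temperature.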
Rab9 promoter act: Rab9 promoter activation; Huh7 Rab9 promoter-luciferase reporter, luminescence, 24 h; Potency, µM (series often up to 9.22 µM), most hits filed as activators; hit rate 2.8% among 320,000; further: nearly all actives have a fitted effect of over 60% in size
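Huh7 cells stably carrying a Rab9 promoter-luciferase reporter, 1500 cells per well in OP-MEM I with 10% FBS, treated with compound 24 hours at 37C. Luciferase activity read by luminescence after 10 minutes with Amplite reagent.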
NPC1 promoter act: NPC1 promoter activation. Huh7 NPC1 promoter luciferase reporter, 24 h. Potency, µM (doses to about 9.22 µM), most hits filed as activators. hit rate 2.4% among 320,000. AID 485313; further: nearly all actives have a fitted effect of over 60% in size
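NPC1 promoter–luciferase Huh7 cells; 24 h compound; luminescence.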
SMN2 splice enh: enhancers of SMN2 splice variant expression | HEK293 SMN2-luciferase splicing reporter, luminescence, 30-36 h | Potency, µM (series often up to 46.1 µM), actives largely listed as activators | hit rate 2.8% among 210,000 | AID 1458; further: nearly all actives have a fitted effect of over 55% in size
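qHTS luciferase splicing reporter: luminescence rises when SMN2 exon 7 is included in transfected HEK293 cells. Compound exposure lasted 30-36 h at 37C, with 4.5 mM final sodium butyrate as control, followed by a ONE-Glo read.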
Each line names hits and unclear results; the compound was inactive in the other large screens. The list is not random: actives were taken first. Their share in the collection is about 7.5%. The call rests on the fitted dose curve; in most records, active means well fitted curve in the direction sought with a large enough effect; inconclusive means small, poorly fitted or top-dose-only effect, or another doubt; inactive means no such curve, though single readings can be large; an effect the other way counts as inactive or inconclusive.

Cc1ccc(NC(=O)c2sc(N)nc2C)cc1	ELG1 genotoxic 20.6µM, FLuc modulator 21.3µM, Rab9 promoter act 2.24µM, NPC1 promoter act 2.51µM (no result: KinaseGlo FLuc, SMN2 splice enh)
Cc1ccccc1C(=O)NNC(=O)CSc1nc(-c2ccccc2)cc(=O)[nH]1	FLuc modulator 11µM
CCCc1c(C(=O)N/N=C/c2sccc2C)nnn1-c1nonc1N	none (no result: KinaseGlo FLuc, SMN2 splice enh)
COc1ccc(C2=NN(C(=O)c3cccs3)C(O)(C(F)(F)F)C2)cc1 (configuration not stated)	FLuc modulator inconclusive
O=C(O)CCC1(c2ccccc2)NC(=O)NC1=O (configuration not stated)	none (no result: KinaseGlo FLuc, SMN2 splice enh)
Cc1cc(Br)ccc1OCC(=O)NNC(=O)c1cnccn1	FLuc modulator 17µM
COc1cccc(/C=C/C(=O)NNC(=O)c2ccncc2)c1	FLuc modulator inconclusive (no result: KinaseGlo FLuc, SMN2 splice enh)
Cc1csc(NC(=O)c2ccc3ccccc3n2)n1	ELG1 genotoxic inconclusive, FLuc modulator 1.1µM, Rab9 promoter act 1.1µM, NPC1 promoter act 0.5µM (no result: KinaseGlo FLuc, SMN2 splice enh)
COc1ccc(-c2onc(C)c2C)cc1S(=O)(=O)Nc1cc(Cl)ccc1C	none (no result: ELG1 genotoxic, KinaseGlo FLuc, Rab9 promoter act, NPC1 promoter act, SMN2 splice enh)
COC(OC)c1ccnc(-c2ccc(OC(=O)c3ccccc3)cc2)n1	FLuc modulator 16.9µM
CC(C)Oc1ccc(C(=O)Nc2ccc3c(c2)n(C)c(=O)n3C)cc1	ELG1 genotoxic 23.1µM, FLuc modulator 12µM (no result: KinaseGlo FLuc, SMN2 splice enh)
CCOC(=O)C(CC)n1nc(C)n2c(cc3sccc32)c1=O (configuration not stated)	none
Cc1ccc(-c2noc(-c3cccs3)n2)cc1	ELG1 genotoxic 0.651µM, FLuc modulator 0.601µM, KinaseGlo FLuc inconclusive, Rab9 promoter act 0.794µM, NPC1 promoter act 2.82µM, SMN2 splice enh 12.6µM
CN(C)c1ccc(N=Nc2ccccc2C(=O)OCC(=O)NC2CCCC2)cc1	FLuc modulator 2.69µM (no result: KinaseGlo FLuc, SMN2 splice enh)
Cc1nc(N2CCN(C(=O)c3ccco3)CC2)nc2c1C(=O)CCC2	ELG1 genotoxic 0.461µM, FLuc modulator 0.757µM, Rab9 promoter act 0.1µM, NPC1 promoter act 0.316µM (no result: KinaseGlo FLuc, SMN2 splice enh)
Cc1cn2c(N)c(/C=C3\C=Nc4ccccc43)c(=O)nc2s1	NPC1 promoter act inconclusive (no result: KinaseGlo FLuc, SMN2 splice enh)
c1ccc(COc2ccc(OCCCN3CCCCC3)cc2)cc1	ELG1 genotoxic 7.9µM, FLuc modulator 13µM, Rab9 promoter act 3.2µM, NPC1 promoter act inconclusive, SMN2 splice enh inconclusive
O=C(Nc1nccs1)c1sc2ccccc2c1Cl	ELG1 genotoxic inconclusive, FLuc modulator 0.67µM, Rab9 promoter act 1.1µM, NPC1 promoter act 4µM, SMN2 splice enh 2.5µM
COc1ccc(OCc2cc(C(=O)N3CCC(OC)CC3)no2)c2ccccc12	ELG1 genotoxic inconclusive, FLuc modulator 11µM, Rab9 promoter act 2.5µM, NPC1 promoter act inconclusive (no result: KinaseGlo FLuc, SMN2 splice enh)
CCn1c(SCC(=O)c2ccc(Cl)cc2)nnc1-c1cccs1	FLuc modulator 24µM
O=C1C2C3C=CC(C4CC34)C2C(=O)N1c1cccc2ccccc12 (configuration not stated)	FLuc modulator 6.7µM (no result: KinaseGlo FLuc, SMN2 splice enh)
COCCN=C1NN=C(c2ccc(C)c([N+](=O)[O-])c2)CS1	ELG1 genotoxic 18.3µM, FLuc modulator 15.1µM, Rab9 promoter act 4.47µM, NPC1 promoter act 2.82µM, SMN2 splice enh 11.2µM
O=[N+]([O-])c1cccnc1Oc1ccc(OCc2ccccc2)cc1	ELG1 genotoxic inconclusive, FLuc modulator 17µM, Rab9 promoter act inconclusive, NPC1 promoter act inconclusive (no result: KinaseGlo FLuc, SMN2 splice enh)
CN(C)CCCNc1cc(C(C)(C)C)nc2c(-c3ccc(Cl)cc3)cnn12	FLuc modulator inconclusive (no result: KinaseGlo FLuc, SMN2 splice enh)
CCCCN=C1NN=C(c2ccc3c(c2)OCCO3)CS1	ELG1 genotoxic 1.83µM, FLuc modulator 3.01µM, Rab9 promoter act 0.891µM, NPC1 promoter act 1.26µM (no result: SMN2 splice enh)
Cc1ccccc1N=C1NN=C(c2ccccc2F)CS1	FLuc modulator 21µM, Rab9 promoter act inconclusive, NPC1 promoter act inconclusive, SMN2 splice enh 11µM
COc1ccc2nc(-c3ccco3)c(-c3ccco3)nc2c1	ELG1 genotoxic inconclusive, FLuc modulator 2.7µM, Rab9 promoter act inconclusive
O=C1O/C(=C/c2ccccc2)c2ccccc21	FLuc modulator 12µM
O=C(NCCN1C(=O)C2C3C=CC(C3)C2C1=O)Nc1ccc(Br)cc1 (configuration not stated)	ELG1 genotoxic 8.2µM, FLuc modulator 11µM, Rab9 promoter act 2.2µM, NPC1 promoter act 3.2µM, SMN2 splice enh 11µM
CCCc1cc(C(=O)Nc2cc(Cl)ccc2O)no1	ELG1 genotoxic 16µM, FLuc modulator 11µM, Rab9 promoter act inconclusive, NPC1 promoter act inconclusive (no result: KinaseGlo FLuc, SMN2 splice enh)
